# Bioassay records (PubChem)
# A selection: hits, their analogues and other compounds. The true share with any hit is near 2.4%.
# B2AR arrestin = qHTS assay of beta-arrestin-biased ligands of beta2-adrenergic receptor | Beta-2 adrenergic receptor (Homo sapiens), P07550 | beta-arrestin recruitment to beta2AR, cell-based reporter | Potency, µM (top dose mostly 46.1 µM), usual class: activators | 330,000 compounds, 0.02% hits; note: nearly all actives have a fitted effect of over 65% in size
# D2 ag-1 = HTS Assay for Allosteric Agonists of the Human D2 Dopamine Receptor: Primary Screen for Agonists. activation, % at 2 µM. AID 485358, 2010. D(2) dopamine receptor (Homo sapiens), P14416. HEK293 T-REx D2 cells, calcium flux agonist mode. 340,000 compounds, 0.53% hits;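 active = activation over 3 SD above normal in the single-dose calcium agonist read, cut at about 30% in these data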
#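 In this primary screen, compounds producing a positive calcium signal within 180 s of addition to tetracycline-induced, force-coupled HEK293 Trex D2 cells are flagged; cells are dye-loaded with a no-wash calcium kit beforehand.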
# D2 PAM-1 = Beta-Arrestin HTS for Positive Allosteric Modulators of the Human D2 Dopamine Receptor: Potentiators. D(2) dopamine receptor (Homo sapiens), P14416. DiscoveRx D2 beta-arrestin cells, luminescence, 90 min; 100% = 57 uM dopamine signal. potentiation, % (concentration not given with the values). 360,000 compounds, 0.23% hits; in the data active = potentiation above about 50%; inconclusive = mostly about 30% to 49%
#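 PathHunter beta-arrestin assay in DiscoveRx D2 cells. Compounds were added with an EC20 of dopamine (50 nM final) for 90 min at 37 deg C. Luminescence was read 1 h after detection reagent, with 57 uM dopamine as the EC100 control.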
# D2 PAM-2 = HTS Assay for Positive Allosteric Modulators of the Human D2 Dopamine Receptor: Primary Screen for Potentiators; HEK293 T-REx D2, calcium flux, EC20 dopamine potentiation; 340,000 compounds, 0.34% hits; D(2) dopamine receptor (Homo sapiens), P14416; potentiation, % at 10 µM;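 active = potentiation over 3 SD above the plate norm, cut at about 30% in these data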
#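 Tetracycline-induced Hek293 Trex D2 cells, force-coupled to calcium, loaded with no-wash calcium dye. Compound added with 180 s kinetic read for agonism, then EC20 dopamine and a further 180 s read for potentiation.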
# D2 ag-2 = Beta-Arrestin HTS for Positive Allosteric Modulators of the Human D2 Dopamine Receptor: Agonists | D(2) dopamine receptor (Homo sapiens), P14416 | DiscoveRx PathHunter D2 beta-arrestin, luminescence, 90 min; 100% = 57 uM dopamine signal | activation, % (concentration not given with the values) | 360,000 compounds, 0.084% hits | AID 624465, 2012; in the data active = activation above about 40%; inconclusive = between about 15% and that limit
#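 Agonist mode: compounds alone added to overnight-plated D2 PathHunter cells for 90 min at 37 C, with 57 uM final dopamine (EC100) defining full response. Beta-arrestin recruitment detected by chemiluminescent reagent, read after 1 h at ambient temperature.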
# D2 antagonist = HTS Assay for Allosteric Antagonists of the Human D2 Dopamine Receptor: Primary Screen for Antagonists; D(2) dopamine receptor (Homo sapiens), P14416; HEK293 TREx D2 cells, calcium flux, dopamine EC80; inhibition, % at 10 µM; 340,000 compounds, 2% hits; AID 485344, 2010; in the data active = inhibition above about 30%; inactive = below that, where a call was filed
#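 In this primary screen, negative modulation is detected by tracking calcium flux after an EC80 dopamine challenge in inducible HEK293 T-REx D2 cells preexposed to test compound for 180 s.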
# D3 ag = qHTS of D3 Dopamine Receptor Agonist: D3 Dopamine Receptor B-arrestin Agonist Confirmatory Assay; shares compounds with D2 ag-1; DiscoveRx D3 beta-arrestin cells, luminescence, 90 min; Potency, µM (series often up to 76.9 µM), usual class: activators; 2,300 compounds, 4% hits; note: nearly all actives have a fitted effect of over 70% in size
# Target sequence (P35462 whole entry, looked up): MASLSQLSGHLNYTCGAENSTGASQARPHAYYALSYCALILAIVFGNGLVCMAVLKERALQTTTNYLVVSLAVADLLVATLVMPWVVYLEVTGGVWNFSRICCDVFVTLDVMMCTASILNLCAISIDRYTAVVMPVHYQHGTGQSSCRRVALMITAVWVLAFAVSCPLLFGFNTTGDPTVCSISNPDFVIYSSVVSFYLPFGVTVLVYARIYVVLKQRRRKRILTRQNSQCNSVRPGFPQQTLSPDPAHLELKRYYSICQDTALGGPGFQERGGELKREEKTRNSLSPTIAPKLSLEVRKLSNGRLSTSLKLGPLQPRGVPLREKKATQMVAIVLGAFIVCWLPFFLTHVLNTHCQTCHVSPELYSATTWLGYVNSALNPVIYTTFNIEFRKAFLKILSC
# D2 ag-3 = qHTS of D3 Dopamine Receptor Agonist: D2 Dopamine Receptor B-arrestin Agonist Counterscreen; AID 720507, 2013; Potency, µM (top dose mostly 76.9 µM), usual class: activators; DiscoveRx PathHunter D2 beta-arrestin, luminescence, 90 min; response scale: percent relative to full dopamine signal; shares compounds with D2 ag-1; 2,300 compounds, 5.9% hits; note: nearly all actives have a fitted effect of over 70% in size
# A number is an active result; - = inactive; ? = inconclusive; . = no result given. Unless noted, calls come from the whole dose curve; as a rule, active = well fitted activation curve with a large enough effect; inconclusive = small, poorly fitted or top-dose-only effect; inactive = flat fitted curve, though single readings scatter.
SMILES,B2AR arrestin,D2 ag-1,D2 PAM-1,D2 PAM-2,D2 ag-2,D2 antagonist,others
CNc1nc(N)c([N+](=O)[O-])c(NCc2ccccc2)n1,-,-,-,-,-,43.8,D3 ag=-;D2 ag-3=-
O=C(CCc1ccc(O)c(O)c1)NNC(=S)NCCc1ccccc1,-,46,-,-,-,-,D3 ag=?;D2 ag-3=-
Cc1ccc(S(=O)(=O)N2CCOCC2)cc1NC(=O)CNCC1CCCCC1,-,52.8,-,-,?,49.8,D3 ag=?;D2 ag-3=?
CC1(c2ccc(OC(F)F)cc2)NC(=O)N(CC(=O)Nc2cccnc2Cl)C1=O (centres undefined),-,-,-,-,-,-,D3 ag=-;D2 ag-3=-
CC(C)N(C(=O)CN1C(=O)C(=O)c2ccccc21)c1ccccc1,-,-,-,-,-,36.2,
Cc1ccc(NC2CCCN(C(=O)c3cccnc3)C2)cc1C (centres undefined),-,-,-,-,-,36,
CCC(=O)NC(C)C(c1cccs1)N1CCN(Cc2ccccc2)CC1 (centres undefined),-,44.9,-,-,-,-,D3 ag=-;D2 ag-3=-
CCOC(=O)C1CCN(C(=O)Cc2c(F)cccc2Cl)CC1,-,-,-,-,-,31,
O=C(Nc1nccs1)c1cccnc1,-,-,-,-,-,-,D3 ag=-;D2 ag-3=-
CC(=O)c1ccc(NC(=O)CN2CCN(c3ccccc3)CC2)cc1,-,83,-,-,?,37,D3 ag=?;D2 ag-3=?
C=CCC(C(=O)Oc1c(C(C)(C)C)cc(C)cc1C(C)(C)C)c1ccccc1 (centres undefined),-,-,-,-,-,-,D3 ag=-;D2 ag-3=-
Cc1cc(C)nc(/N=C(\N)Nc2ccc([N+](=O)[O-])cc2)n1,-,-,-,-,-,36.8,D3 ag=-;D2 ag-3=-
CCOC(=O)C1CCN(Cc2ccc(N(C)C)cc2)CC1,-,42.0,-,-,-,-,D3 ag=-;D2 ag-3=-
O=C(CN(Cc1ccco1)C(=O)CNS(=O)(=O)c1ccc(Cl)cc1)NCC1CCCO1 (centres undefined),-,-,-,-,-,-,
Cc1cc(NC(=O)c2ccccc2F)on1,-,68,-,-,-,-,D3 ag=-;D2 ag-3=-
O=C(c1cc(-c2ccc(F)cc2)on1)N1CCCC1,-,-,-,-,-,-,D3 ag=-;D2 ag-3=-
Cc1c(-c2csc(N)n2)cnn1C,-,-,-,-,?,-,D3 ag=11µM;D2 ag-3=-
CC(=O)Nc1ccc(S(=O)(=O)N2CCN(S(=O)(=O)c3ccccc3)CC2)cc1,-,-,-,-,-,-,
Cc1ccc(C(=O)CCC(=O)OCC(=O)NNC(=O)c2ccccc2Cl)cc1,-,-,-,-,-,-,
COc1ccccc1N(CC(=O)NCCSCc1ccc(C)cc1)S(=O)(=O)c1ccccc1,-,-,-,-,-,-,D3 ag=-;D2 ag-3=-
Cc1ccc(N(CC(O)CN2CCCCC2)S(=O)(=O)c2ccc(C)cc2)cc1 (centres undefined),-,-,-,-,-,-,
O=C1C(Cl)=C(NC2CCCCC2)C(=O)N1c1ccc(Cl)cc1,-,-,-,-,-,-,
Cc1cc(-c2cccs2)c2c(N)c(C(=O)c3ccc4c(c3)OCO4)sc2n1,-,40.7,-,-,-,-,D3 ag=-;D2 ag-3=-
Cc1cc(C)c2c(N)c(C(=O)c3ccc(Cl)cc3)sc2n1,-,-,-,-,-,-,
O=C(COC(=O)CCc1c[nH]c2ccccc12)NCc1ccc2c(c1)OCO2,-,73.6,-,-,-,-,D3 ag=-;D2 ag-3=-
SMILES,B2AR arrestin,D2 ag-1,D2 PAM-1,D2 PAM-2,D2 ag-2,D2 antagonist,others
COc1cccc(NC(=O)NNC(=O)CCc2ccc(O)c(O)c2)c1,-,52,-,-,?,-,D3 ag=7.9µM;D2 ag-3=-
CC1=NN(c2ccccc2)C(c2ccco2)C1 (centres undefined),.,.,-,.,-,.,
CC1CCCC(C)N1C(=S)NCc1ccco1 (centres undefined),-,-,-,-,-,30,
NCC(O)(c1ccc(Cl)cc1)c1ccc(Cl)cc1,-,-,-,-,-,-,D3 ag=-;D2 ag-3=-
c1ccc(CN2CCN(c3nc4ccccc4n4cnnc34)CC2)cc1,-,-,-,-,-,67.8,
CCOc1ccccc1N1CC(c2nc3ccccc3n2CCOc2ccccc2)CC1=O (centres undefined),.,-,.,-,.,.,
Cc1ccc(N/C(N)=N/c2nc(C)cc(C)n2)cc1,-,79.6,-,-,-,31.1,D3 ag=-;D2 ag-3=-
Cc1oc(-c2cccc(Cl)c2)nc1CN1CCC(C(=O)NCCCN2CC(C)CC(C)C2)CC1 (centres undefined),-,34.8,-,-,-,-,D3 ag=-;D2 ag-3=-
CC(C)c1ccc(NC(=S)N(C)CCc2ccccn2)cc1,-,-,-,-,-,36,D3 ag=-;D2 ag-3=-
CC1CCN(S(=O)(=O)c2ccc(NC(=O)CN3CCN(c4ccccc4)CC3)cc2)CC1,-,45,-,-,?,59,D3 ag=2.2µM;D2 ag-3=?
O=C(O)c1ccccc1-c1nc2ccccc2n1-c1ccccc1,-,-,-,-,-,-,
Cc1c(NC(=O)CSC(=S)N2CCCC2)c(=O)n(-c2ccccc2)n1C,-,-,-,-,-,-,
CN(C)c1ccc(/C=C(\C#N)C(=O)c2ccccc2)cc1,-,162.8,-,-,-,-,
Cc1cc(=O)n2nc(N3CCC(C(=O)NCCc4ccc(Cl)cc4)CC3)sc2n1,-,43.3,-,-,-,-,D3 ag=-;D2 ag-3=-
CC(C)c1ccc(NC(=O)CN2CCN(c3ccccn3)CC2)cc1,-,-,-,-,-,-,
CCCCC(=O)N(CCC)CCC,-,.,-,-,-,-,
COc1ccccc1C(=O)NC(=S)Nc1ccc(NC(=O)c2ccco2)cc1,-,-,-,-,-,-,
COc1ccc(OC)c(NCc2nnc(-c3ccccc3)o2)c1,-,-,-,-,-,-,
O=C(O)c1cc(N/N=C/c2c[nH]c3ccccc23)ccc1Cl,-,-,-,-,-,-,
